# Results filed as inconclusive are left out. The source made the active and inactive calls. The call rests on the fitted dose curve; in most records, active means well fitted inhibition curve with a large enough effect; inconclusive means small, poorly fitted or top-dose-only effect; inactive means flat fitted curve, though single readings scatter.
# Biological target: Lysine-specific demethylase 5B (Homo sapiens) (UniProt Q9UGL1)
# Assay: Optimization screen for KDM5B Histone Demethylases FDH coupled qHTS against the LOPAC library (AID 1347166)
# Conditions: KDM5B demethylation, FDH-coupled NADH fluorescence (FDH is formaldehyde dehydrogenase); series mostly up to 57.5 µM
# How it was run: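 KDM5BDeltaAP (200nM final) preincubated 10 min with compound, then 12.5uM H3K4Me3, 25uM a-ketoglutarate, ascorbate, Fe(II), NAD+ and FDH added; 50mM HEPES pH 7.5, 0.01% Tween-20. NADH fluorescence (340/450 nm) change over 30 min, room temperature.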
# Chain of Lysine-specific demethylase 5B (Homo sapiens) (Q9UGL1 whole entry, looked up): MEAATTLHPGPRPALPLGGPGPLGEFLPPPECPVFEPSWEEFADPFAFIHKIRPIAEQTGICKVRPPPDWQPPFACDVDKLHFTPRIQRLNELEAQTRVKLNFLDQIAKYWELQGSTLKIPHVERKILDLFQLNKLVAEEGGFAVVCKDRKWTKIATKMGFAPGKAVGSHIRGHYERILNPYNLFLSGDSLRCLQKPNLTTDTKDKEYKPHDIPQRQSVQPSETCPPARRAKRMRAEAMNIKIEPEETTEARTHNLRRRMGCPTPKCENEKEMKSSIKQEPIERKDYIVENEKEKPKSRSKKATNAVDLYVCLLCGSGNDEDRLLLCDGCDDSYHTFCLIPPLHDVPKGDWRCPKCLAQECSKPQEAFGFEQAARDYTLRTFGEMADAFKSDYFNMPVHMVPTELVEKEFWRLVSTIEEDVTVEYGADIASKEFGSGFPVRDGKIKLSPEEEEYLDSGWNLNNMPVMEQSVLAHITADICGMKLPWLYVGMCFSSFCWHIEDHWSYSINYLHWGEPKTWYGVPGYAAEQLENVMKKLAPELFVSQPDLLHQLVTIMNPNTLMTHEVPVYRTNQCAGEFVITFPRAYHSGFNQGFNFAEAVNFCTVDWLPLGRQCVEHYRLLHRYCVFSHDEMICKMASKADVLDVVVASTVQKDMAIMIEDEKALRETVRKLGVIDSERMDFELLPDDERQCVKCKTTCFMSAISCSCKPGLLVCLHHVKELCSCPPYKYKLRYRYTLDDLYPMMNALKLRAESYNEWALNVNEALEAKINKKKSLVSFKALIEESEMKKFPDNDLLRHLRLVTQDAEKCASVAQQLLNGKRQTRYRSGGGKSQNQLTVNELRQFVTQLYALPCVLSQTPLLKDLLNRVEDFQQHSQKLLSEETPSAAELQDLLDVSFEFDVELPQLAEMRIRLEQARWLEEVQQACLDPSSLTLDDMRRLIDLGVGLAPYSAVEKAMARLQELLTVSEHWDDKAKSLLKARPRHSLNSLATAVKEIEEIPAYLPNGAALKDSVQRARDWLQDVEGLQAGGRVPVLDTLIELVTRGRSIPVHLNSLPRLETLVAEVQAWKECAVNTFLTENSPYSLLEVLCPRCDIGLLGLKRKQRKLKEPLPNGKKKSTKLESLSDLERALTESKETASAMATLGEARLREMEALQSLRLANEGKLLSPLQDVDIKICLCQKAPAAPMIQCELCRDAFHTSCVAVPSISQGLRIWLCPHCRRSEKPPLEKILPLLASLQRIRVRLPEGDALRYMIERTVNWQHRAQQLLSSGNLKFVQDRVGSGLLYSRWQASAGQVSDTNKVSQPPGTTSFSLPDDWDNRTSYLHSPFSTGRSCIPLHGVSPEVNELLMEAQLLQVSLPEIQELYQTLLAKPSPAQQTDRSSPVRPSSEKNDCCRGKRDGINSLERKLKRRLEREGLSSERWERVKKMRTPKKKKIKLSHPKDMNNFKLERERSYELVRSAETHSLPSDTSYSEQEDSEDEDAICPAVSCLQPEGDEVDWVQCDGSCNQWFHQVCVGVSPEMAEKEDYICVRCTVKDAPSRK
row,Compound,outcome
1,COc1ccc(C(CN(C)C)C2(O)CCCCC2)cc1 (stereo unspecified),inactive
2,Nc1ccncc1,inactive
3,CCC1(C2=NCCN2)Cc2ccccc2O1 (stereo unspecified),inactive
4,Cc1ncc(CNC(=O)N(CCCl)N=O)c(N)n1,inactive
5,NCC(O)c1ccc(O)cc1 (stereo unspecified),inactive
6,NCC1(CC(=O)O)CCCCC1,inactive
7,CCCN1CCC[C@@H]2Cc3[nH]ncc3C[C@H]21,inactive
8,c1ccc2c(c1)OCC(C1=NCCN1)O2 (stereo unspecified),inactive
9,C=C(C)[C@H]1Cc2c(ccc3c2O[C@@H]2COc4cc(OC)c(OC)cc4[C@@H]2C3=O)O1,inactive
10,CNCC(O)c1ccc(O)cc1 (stereo unspecified),inactive
11,C[C@]12CCC(=O)C(O)=C1CC[C@@H]1[C@@H]2CC[C@]2(C)C(=O)CC[C@@H]12,inactive
12,CCCN1CCC[C@@H]2Cc3nc(N)ncc3C[C@H]21,inactive
13,COc1ccccc1N1CCNCC1,inactive
14,CCCC(C)(COC(N)=O)COC(=O)NC(C)C (stereo unspecified),inactive
15,CC(C)=CCOc1c2occc2cc2ccc(=O)oc12,inactive
16,CC(CCc1ccccc1)NC(C)C(O)c1ccc(O)cc1 (stereo unspecified),inactive
17,O=C1NCN(c2ccccc2)C12CCN(CC1COc3ccccc3O1)CC2 (stereo unspecified),inactive
18,NCC(CC(=O)O)c1ccc(Cl)cc1 (stereo unspecified),inactive
19,CC(=O)[C@H]1CC[C@H]2[C@@H]3CC[C@H]4C[C@](C)(O)CC[C@]4(C)[C@H]3CC[C@]12C,inactive
20,Cc1cccc(C)c1NC(=O)CN1CCCC1=O,inactive
21,Cc1cccc(C)c1NC1=NCCCS1,inactive

# Source: PubChem BioAssay (NCATS)
